# Data: the supplement of paper PMC3334620
# The full ranking holds about 33,000 sequences; the median of “E-score (-0.5 to 0.5)” is about -0.041, and the highest 2% start at about 0.37. The sample holds the highest values, similar sequences and a random draw of the others, so the mix is not that of the screen.
# Molecular target: T1, Ecm22 (UniProt Q05958)
# T1 sequence: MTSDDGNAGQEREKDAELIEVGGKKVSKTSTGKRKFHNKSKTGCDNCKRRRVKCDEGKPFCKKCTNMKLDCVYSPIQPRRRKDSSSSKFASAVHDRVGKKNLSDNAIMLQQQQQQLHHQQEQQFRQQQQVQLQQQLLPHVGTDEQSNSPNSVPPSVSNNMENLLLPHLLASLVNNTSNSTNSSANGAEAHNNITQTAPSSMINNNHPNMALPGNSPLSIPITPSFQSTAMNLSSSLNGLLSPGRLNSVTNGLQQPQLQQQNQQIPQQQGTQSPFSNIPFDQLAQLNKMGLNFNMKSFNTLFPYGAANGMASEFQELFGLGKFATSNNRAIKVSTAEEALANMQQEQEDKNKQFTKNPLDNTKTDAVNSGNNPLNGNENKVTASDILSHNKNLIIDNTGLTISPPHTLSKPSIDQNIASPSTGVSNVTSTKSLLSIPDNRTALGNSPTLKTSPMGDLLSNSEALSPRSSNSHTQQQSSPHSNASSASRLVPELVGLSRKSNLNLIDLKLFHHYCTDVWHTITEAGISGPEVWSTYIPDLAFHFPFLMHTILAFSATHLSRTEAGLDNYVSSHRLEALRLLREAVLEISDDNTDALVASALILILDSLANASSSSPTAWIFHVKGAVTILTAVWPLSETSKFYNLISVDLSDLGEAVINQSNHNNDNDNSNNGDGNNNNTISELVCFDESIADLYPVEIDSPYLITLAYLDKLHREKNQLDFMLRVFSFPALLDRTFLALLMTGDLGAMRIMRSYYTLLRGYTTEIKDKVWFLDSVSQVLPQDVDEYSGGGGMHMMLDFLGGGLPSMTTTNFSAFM
# Test: PBM E-score (8-mer binding enrichment) (E-score (-0.5 to 0.5)); higher = stronger / more preferred TF binding
# Settings: protein concentration: 200 nM; construct: GST-full length
# Experimental: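 Universal 'all 10-mer' protein binding microarrays (Agilent AMADID 015681) probed with GST-tagged S. cerevisiae TFs (full-length or DBD) made by in vitro transcription/translation (PURExpress), about 100-200 nM. Bound TF was detected with fluorescent anti-GST. Each ungapped 8-mer (which stands for itself and its reverse complement) is scored by the PBM enrichment score (E-score), a modified Wilcoxon-Mann-Whitney statistic from -0.5 to +0.5, computed with the Universal PBM Analysis Suite. Scale: above 0.35 generally sequence-specific binding.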
row,Sequence,PBM E-score
1,GTATAAAA,0.335
2,CATTCGTC,0.112
3,CCCATTAG,-0.248
4,GTGGAACA,0.0214
5,CCATCGTC,0.00759
6,AGACGAAG,0.0703
7,CCTCGCAG,0.0132
8,CACGATAG,-0.065
9,AAGAACGT,0.101
10,TAATCGGA,0.16
11,CGGTCTGC,0.0314
12,ATAGTACG,0.325
13,CAAGACTC,-0.126
14,CCTTCCCG,-0.043
15,ACACGGTC,-0.0081
16,CAAGCTTC,0.0567
17,CCTTCGCA,0.183
18,ACCCTCGA,-0.16
19,GAAACGAC,0.41
20,ATAGGAAA,-0.0768
21,TCAAACAA,-0.155
22,AGCGAGGG,0.249
23,AACCGAAA,0.235
24,AATACGTC,0.0846
25,CTGACGCA,-0.319

row,Sequence,PBM E-score
1,ACTGTACT,-0.12
2,CGGTTTTA,0.072
3,GGTATGAC,-0.125
4,TACGAACA,0.452
5,GGGTATAC,0.15
6,ATCGTATG,0.438
7,AGATCGTC,-0.0821
8,ACACCCCT,-0.271
9,CAAACGAG,0.463
10,CGTATGAC,0.407
11,AGACGAGA,0.166
12,ACTCACGG,0.034
13,AGGGGAAA,-0.223
14,AATCTGGA,-0.119
15,AGTCTACC,-0.156
16,TGCGTACA,0.283
17,TACGATGA,0.438
18,GCAGAGAC,-0.357
19,ATGCCATA,0.0201
20,GGAGTGCA,0.0316
21,AAACGGCG,0.391
22,AAGGCGCA,-0.0313
23,GATATAAC,0.156
24,CCCGTAGA,-0.00351
25,CTGGATGC,-0.159

row,Sequence,PBM E-score
1,GCTCTAAA,-0.144
2,CAGTCTAA,0.0425
3,GGCGTACC,0.279
4,AACTCTTC,0.0679
5,TATACGCA,0.415
6,CGTATGAG,0.354
7,GAGTCGCA,0.133
8,CCAAACGC,0.177
9,CTTTGGAC,-0.0902
10,CAGGGCAA,-0.227
11,GGTATAAC,0.0372
12,TCTAGGAA,-0.0513
13,CGGACGAG,-0.0963
14,CTCGTATC,0.478
15,AGCTACGA,0.394
16,TCAACTGA,-0.205
17,CACTCGTC,0.0448
18,CGTACACC,0.37
19,AACGATAA,0.382
20,GCATAGGC,-0.178
21,GACGAGGC,0.163
22,AACGATTG,0.384
23,CACGAGGC,0.171
24,ATCCTTTA,-0.159
25,AGGAAACG,0.281

row,Sequence,PBM E-score
1,GCGTCGCA,0.23
2,CGTATAAG,0.466
3,AAAACGAG,0.362
4,CCACGAGG,0.00398
5,ACGACAAA,0.384
6,CGAACGAA,0.393
7,AACTGGGC,-0.0689
8,CAGAATCG,0.17
9,CTCAAGTA,-0.142
10,AGAGCGGC,-0.228
11,CACGAACC,0.0995
12,ATCGTATA,0.488
13,ACAATGGA,-0.0436
14,CACGGTAC,0.113
15,ATACGATC,0.457
16,AACCGAGC,0.355
17,AACCGAGA,0.312
18,GCGTAAGA,0.074
19,ATGAGCGG,-0.0285
20,CATAACAC,0.0539
21,CGTACTGA,0.32
22,CTCGTACA,0.489
23,ATACGGCA,0.404
24,ACCGAGCC,0.245
25,CGAACGCC,0.0398

row,Sequence,PBM E-score
1,ACGTTCCG,0.259
2,CTTTTTCC,-0.068
3,AAGAACGA,0.453
4,ACGAGTAA,0.396
5,CCCGTTAA,0.256
6,CCTTTAAG,-0.259
7,CGCGTATA,0.403
8,ATCGACTG,0.076
9,CCGAGCGG,0.202
10,ACAACTCC,-0.151
11,GGTTAAAC,0.116
12,AAAACGAA,0.277
13,GGTATTTA,-0.00022
14,GGTTCCTA,-0.128
15,TGAGTAAA,-0.13
16,CTCCGTAA,0.187
17,TATGATGA,0.00697
18,AGCCACGC,-0.14
19,CACCCGCG,-0.0941
20,AAACGAAT,0.453
21,ATGTATAA,0.0604
22,ACATTTGA,-0.158
23,GACCTTCA,-0.0961
24,TAACGATA,0.367
25,ATACGGTC,0.383

row,Sequence,PBM E-score
1,ACGAGAAC,0.4
2,ATTGTACA,-0.0596
3,CACGAACA,0.177
4,CCTAAACG,0.407
5,ACACGAGA,0.265
6,GAACTCCC,0.178
7,GCGAGTAA,0.114
8,ACGCGAGA,0.281
9,CCGTTAAA,0.278
10,AAGAGTTC,0.00406
11,CACAGTTC,-0.0557
12,ACCCAGCG,-0.184
13,CACCGTAC,0.4
14,ATCGTAGG,0.144
15,GACGAACA,0.0113
16,AGTTCCGA,0.226
17,ACGGGGCA,0.114
18,ACGGTACG,0.436
19,ACGAGCCG,0.389
20,AGGAATAT,0.06
21,CGTATAGC,0.477
22,AAAAACGA,0.323
23,GCATCGTA,0.426
24,CCGAGCCA,0.138
25,CGTATACA,0.46

row,Sequence,PBM E-score
1,ATCTCCTC,-0.0702
2,AACGACAT,0.434
3,TCACCAAA,0.0237
4,CGGCCTCC,-0.0189
5,CAATCGTC,-0.0527
6,CTGCAAAA,-0.0893
7,GAAGGTTA,-0.016
8,AGTTCTGC,0.17
9,CCGAGCTC,0.219
10,CCATACGG,0.345
11,CGTTCCTA,0.439
12,CCCGTTTC,0.216
13,AAAGGAGT,-0.131
14,ACGTATCG,0.192
15,CTCCTTCC,-0.152
16,AGACAGAA,-0.0147
17,AAACACCG,0.14
18,AGACTTAT,-0.104
19,ACGGGGAC,0.0581
20,GCGAACAA,0.148
21,GACGTATA,0.365
22,AGGTACTG,-0.183
